The panel holds about 83,000 compounds, 20% with a hit somewhere; the sample as a whole holds those more often.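 The endpoint reported here, percent growth, reads 100 for growth as untreated, 0 for no net growth and -100 for all cells dead.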 Values without a mark were called inactive. Activity calls are given as the source filed them. How the source made its calls: active means growth percent below 10; inactive means the rest.

Common to all, as to assay: NCI-60 one-dose screen, 48 h (100 = growth as untreated, 0 = no growth, -100 = all killed)
Holding throughout (settings): 10 µM unless noted

Assay [1] relates to NCI-H23 lung.
Assay [2] has as its system NCI-H226 lung.
Assay [3] concerns NCI-H322M lung.
For assay [4], the system named is HOP-62 NSCLC.
For assay [5], the system named is NCI-H460 lung.
Assay [6] deals with HOP-92 NSCLC.
The subject of assay [7] is NCI-H522 lung.
The subject of assay [8] is A549/ATCC NSCLC.
The subject of assay [9] is 786-0 renal.
Assay [10] relates to DU-145 prostate.
Assay [11] relates to K-562 leukemia.
Assay [12] has as its system MALME-3M melanoma.
Assay [13] relates to MDA-MB-231 breast.
For assay [14], the system named is RXF 393 renal.
In assay [15] the test system is SF-268 CNS.
Assay [16] relates to SF-295 CNS.
In assay [17] the test system is SF-539 CNS.
For assay [18], the system named is UACC-257 melanoma.
The subject of assay [19] is M14 melanoma.
The subject of assay [20] is COLO 205 colon.

As to `COc1cc(CNC(=O)CCCC/C=C/C(C)C)ccc1OCc1cn(-c2cccc([N+](=O)[O-])c2)nn1`, the growth was 88% in [1]; 90.9% in assay [2]; 94.1% in assay [3]; 97.4% in assay [4]; 91.8% in [5]; 70.4% in assay [6]. The growth in assay [7] is 82.6%; in [8], 92%; in assay [9] it was 73.4%; in assay [10], 109%; in [11], 81.5%; in assay [12], 103%. The growth is 88.4% in [13]; 92.7% in assay [14]; 92.3% in assay [15]; 104% in assay [16]; 94.4% in [17]; 94.4% in [18]. Besides, the growth in assay [19] was 93.5%.
For the compound `O=S(=O)(Nc1ccc(Br)cc1)c1ccc(-c2cnc(C3CC3)o2)cc1`, the growth in [1] was 40.8%; in [2], 67.3%; in assay [3], 61.9%; in [4], 27.1%; in assay [5], 12.8%; in [6] it was 43%. Moreover, the growth in [7] was 11%; in assay [8], 40.1%; in assay [9], 37.8%; in assay [10], 38.1%; in assay [11], 11.3%; in [12], 44.4%. For the same compound, the growth was 35.2% in [13]; 10.4% in [14]; 39.9% in assay [15]; 28.9% in assay [16]; 3.63% (active) in [17]; 66.1% in assay [18]. Moreover, in assay [19], the growth is 18.1%.
On to `O=C(Nc1ccc2[nH]ncc2c1)c1csc(Nc2ccccc2)n1`, for which the growth in assay [1] is 47.3%; in assay [2], 67.2%; in assay [3] it was 46.5%; in [4], 50.7%; in [5] it was 11.9%; in [6], 77.9%. The growth in assay [7] is 17.5%; in assay [8], 40.7%; in assay [9], 38.9%; in assay [20] it was 33.2%; in assay [10] it was 21.4%; in [11], 20.7%. Besides, the growth in [12] was 69%; in assay [13] it was 58.5%; in assay [14], 12.9%; in [15], 56.6%; in assay [16] it was 22.6%; in assay [17] it was 22.5%. The growth is 77.2% in [18] and 24.5% in [19].
Consider `CN1CCN(Cc2ccc(NC(=O)c3cncc(C#Cc4cnc(N)c5ncccc45)c3)cc2Cl)CC1`, for which the growth was 57.3% in [1]; 56.5% in [2]; 116% in [3]; 89.8% in assay [4]; 3.07% (active) in assay [5]; 75.6% in [6]. Moreover, the growth in [7] was 85.2%; in assay [8], 74.7%; in assay [9] it was -78.2% (active); in assay [20], 70.3%; in assay [10], 77.1%; in assay [11], -28.9% (active). For the same compound, the growth is 54.2% in [12]; 16.2% in assay [13]; 21.8% in [14]; 98.7% in assay [15]; 101% in [16]; 83.1% in assay [17]. Moreover, the growth is 89.7% in [18] and 84.4% in [19].
For the compound `N=C(N)c1ccc(-c2ccc(-c3ccccc3)s2)nc1`, the growth in assay [1] is 94.1%; in assay [2], 92.8%; in assay [3] it was 80.4%; in [4] it was 88.8%; in [5], 23.1%; in [6] it was 70.2%. The growth in [7] is 83.9%; in assay [8], 83.8%; in assay [9], 91.3%; in assay [10], 92.1%; in [11] it was 14.5%; in assay [12] it was 101%. The growth in assay [13] was 86.1%; in assay [14], 87.2%; in assay [15] it was 93.8%; in assay [16] it was 88%; in [17] it was 88.2%; in [18] it was 96%. Besides, the growth in [19] is 88.7%.
Turning to `O=c1c(/C=C/c2c(O)ccc3ccccc23)nnc2sc(-c3cccc([N+](=O)[O-])c3)nn12`, the growth in [1] was 61.6%; in [2], 64.2%; in [3] it was 41.1%; in assay [4] it was 31%; in [5], 26.5%; in assay [6] it was 65.7%. Further, the growth is 86.3% in assay [7]; 45.7% in [8]; 57% in assay [9]; 84.4% in assay [20]; 44.1% in [10]; 50.9% in [11]. The growth was 72.9% in assay [12]; 30.8% in assay [13]; 74.5% in assay [14]; 40.4% in assay [15]; 43.8% in [16]; 53.2% in [17]. The growth in assay [18] is 54.6%; in [19], 52.3%.
Take `CCN1C(=O)N(CC)C2C1NN=c1s/c(=C\c3ccccc3)c(=O)n12` (stereo not given): the growth was 25.6% in [1]; 59.1% in assay [2]; 42.6% in assay [3]; 38.2% in assay [4]; 4.35% (active) in [5]; 27.3% in assay [6]. In addition, the growth was -8.72% (active) in [7]; 7.65% (active) in assay [8]; 25.1% in assay [9]; 5.47% (active) in assay [10]; 8.79% (active) in [11]; 41.1% in [12]. The growth in assay [13] is 2.86% (active); in assay [14], 32%; in assay [15] it was 54.8%; in assay [16], 5.04% (active); in assay [17], -12.5% (active); in assay [18] it was 45.8%. The growth in assay [19] is 8.9% (active).
On to `O=C(O)CCCN1C(=O)CSC1=S`, for which the growth in assay [1] is 104%; in assay [2], 111%; in assay [3], 100%; in [4] it was 103%; in assay [5], 101%; in assay [6] it was 103%. Moreover, the growth was 93.3% in assay [7]; 105% in assay [8]; 102% in assay [9]; 107% in assay [10]; 103% in assay [11]; 102% in assay [12]. For the same compound, the growth in assay [13] was 107%; in assay [14] it was 107%; in assay [15], 93.9%; in assay [16], 106%; in assay [17] it was 102%; in assay [18], 95.9%. The growth in assay [19] was 93.3%.

For the origin of these results see PubChem BioAssay (NCI).
